# Assay outcomes from PubChem.
# TDP1 cell noCPT = qHTS for Inhibitors of human tyrosyl-DNA phosphodiesterase 1 (TDP1): qHTS in cells in absence of CPT. DT40 Tdp1-/- hTDP1 cells, no CPT, ATP luminescence, 48 h. Potency, µM (highest dose often 46.2 µM), for inactives: at the top dose activity change, negative = growth inhibition, usual class: inhibitors. 15% of 420,000 active; further: on the % scale 0 is the no-effect control and ±100 the full control effect; nearly all actives have a fitted effect of over 55% in size
#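 No-CPT arm: Tdp1-/-;hTDP1 DT40 cells (400/well) plus compounds, incubated ≥48 hr at 37 °C. Readout CellTiter-Glo luminescence.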
# TDP1 block = qHTS Assay for Inhibitors of Tyrosyl-DNA Phosphodiesterase (TDP1); Tyrosyl-DNA phosphodiesterase 1 (Homo sapiens), Q9NUW8; recombinant TDP1, AlphaScreen DNA substrate cleavage; Potency, µM (top dose mostly 130 µM), for the others: top-dose activity change, negative = inhibition, usual class: inhibitors; 0.28% of 350,000 active; further: on the % scale 0 is the no-effect control and ±100 the full control effect; nearly all actives have a fitted effect of over 40% in size
# Target sequence (Q9NUW8 whole entry, looked up): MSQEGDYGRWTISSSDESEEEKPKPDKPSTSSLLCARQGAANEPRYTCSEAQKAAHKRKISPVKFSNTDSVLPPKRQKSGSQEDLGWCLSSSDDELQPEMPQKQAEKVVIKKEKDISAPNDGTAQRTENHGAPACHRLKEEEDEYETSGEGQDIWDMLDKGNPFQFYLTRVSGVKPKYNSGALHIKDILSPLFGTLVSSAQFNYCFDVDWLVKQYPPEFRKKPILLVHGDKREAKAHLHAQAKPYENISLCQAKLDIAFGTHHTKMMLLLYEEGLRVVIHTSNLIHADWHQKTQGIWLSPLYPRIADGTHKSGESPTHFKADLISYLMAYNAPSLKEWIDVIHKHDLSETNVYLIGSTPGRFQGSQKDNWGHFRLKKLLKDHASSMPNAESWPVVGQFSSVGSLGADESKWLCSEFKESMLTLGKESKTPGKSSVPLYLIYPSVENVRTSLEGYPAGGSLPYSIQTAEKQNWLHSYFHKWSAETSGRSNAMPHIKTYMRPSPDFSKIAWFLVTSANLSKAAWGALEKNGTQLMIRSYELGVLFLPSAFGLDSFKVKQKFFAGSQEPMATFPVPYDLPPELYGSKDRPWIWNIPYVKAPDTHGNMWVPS
#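 Tdp1 1 nM final; 15 min RT w/ cpd; substrate 15 nM, 5 min; beads 10 ug/ml, 10 min; AlphaScreen read. Neg ctrl: no enzyme.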
# DT40 TDP1 CPT = qHTS for Inhibitors of human tyrosyl-DNA phosphodiesterase 1 (TDP1): qHTS in cells in presence of CPT; chicken DT40 Tdp1-/-;hTDP1 cells + 20 nM CPT, ATP luminescence, 48 h; AID 686979, 2013; 12% of 420,000 active; Potency, µM (titrated, usually from 46.2 µM), for inactives: at the top dose activity change, negative = growth inhibition, most hits filed as inhibitors; further: on the % scale 0 is the no-effect control and ±100 the full control effect; nearly all actives have a fitted effect of over 55% in size
#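 Chicken DT40 Tdp1-/- cells stably complemented with human TDP1 were seeded at 400 cells/well in medium containing 20 nM camptothecin, exposed to pin-transferred compounds, and grown at 37 °C for at least 48 hr. Viability was read as ATP luminescence.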
# ClpP mod = qHTS Assay for Activators of ClpP; ATP-dependent Clp protease proteolytic subunit (Bacillus subtilis (strain 168)), P80244; purified B. subtilis ClpP, FRET peptide cleavage, 20 min; Potency, µM (highest dose often 57.5 µM), for inactives: at the highest dose activity change, negative = active; 1.9% of 340,000 active; AID 651965, 2013; active means well fitted falling curve with a large enough effect; inconclusive means small, poorly fitted or top-dose-only effect; inactive means no such curve, though single readings can be large or run the other way; further: the source files actives as falling curves though it sought activators and does not explain the sign; nearly all actives have a fitted effect of over 65% in size
#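 Buffer: 100 mM Tris/HCl pH8, 100 mM KCl, 0.05% low protease BSA, 2.5% glycerol, 0.01% Tween-20. ClpP 10 microg/mL final; 20 min RT; delta FRET normalized to ADEP and DMSO controls.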
# * = called active by the depositor; ? = inconclusive; · = no result given; [ ] = dose if it differs, or a comment. Most compounds without a hit are left out; they make up all but 17% or so of the library. Unless noted, the call rests on the fitted dose curve; in most records, active means well fitted curve in the direction sought with a large enough effect; inconclusive means small, poorly fitted or top-dose-only effect, or another doubt; inactive means no such curve, though single readings can be large; an effect the other way counts as inactive or inconclusive. Potency means the concentration at half of the fitted maximal effect.
SMILES,TDP1 cell noCPT,TDP1 block,DT40 TDP1 CPT,ClpP mod
COc1ccc(CCNC(=O)c2ccc3c(c2)N(Cc2ccc(C)cc2)CCS3)cc1OC,16µM*,3%,18µM*,4%
O=C1c2cccc3cccc(c23)C(=O)N1CC1CCN(CC(O)COc2ccc3ccccc3c2)CC1 (stereo not drawn),12µM*,6%,15µM*,-10%
COc1ccc2oc(C(=O)OCC(=O)NC(C)(C#N)C3CC3)c(C)c2c1 (stereo not drawn),-1%,·,10%,32µM*
CC(=O)CCC(=O)N1CCC(n2nccc2NC(=O)c2ccccc2C)CC1,0%,-1%,-13%,61%
O=C(c1cccs1)N1C[C@@H](O)[C@H](n2cc(-c3ccc(F)cc3)nn2)C[C@@H]1c1ccccc1,16µM*,·,18µM*,-1%
CCOC(=O)N1CCN(C(=O)c2oc3ccc(S(=O)(=O)N4CC(C)CC(C)C4)cc3c2C)CC1 (stereo not drawn),?,6%,?,1%
CC(CNC(=O)CCc1cn(Cc2ccccc2Cl)c2ccccc12)c1ccccc1 (stereo not drawn),?,3%,?,-19%
C[n+]1ccc(/C=C/c2ccc(Br)cc2)cc1,-12%,-2%,2%,?
CCOc1ccc(C2C(=O)N(C3CCCCCC3)CC(=O)N2CCc2ccc(OC)c(OC)c2)cc1OC (stereo not drawn),?,8%,?,1%
Clc1cnccn1,·,9%[21 µM],·,·
O=C(NCc1ccccc1)c1cc(C2CCCCN2C(=O)c2ccc3c(c2)CCO3)on1 (stereo not drawn),?,·,?,1%
O=C(NCCc1ccc(Cl)cc1)c1ccc2c(c1)N(Cc1c(F)cccc1Cl)C(=O)CS2,2.6µM*,6%,9.2µM*,2%
O=C(NC1CC2CCCC(C1)N2Cc1cccs1)c1ccc([N+](=O)[O-])cc1 (stereo not drawn),·,2%,·,·
COc1ccc(C(O)c2nc3ccccc3n2C(C)C)cc1 (stereo not drawn),16µM*,4%,23µM*,3%
COc1ccc(CN2C(=O)NC3(CCCC3)C2=O)cc1F,25%,-5%,23%,·
Nc1nc2ccccc2n1CCOc1ccccc1Cl,26µM*,3%,?,1%
CCCn1nc(C(=O)NCC(C)(C)N2CCOCC2)c2ccccc2c1=O,-15%,2%,-21%,-1%
COc1ccc(-c2ccc(C(=O)Nc3cccc(N(C)C)c3)c3occc23)c(C)c1,?,·,?,28µM*
Cc1nc2ccccc2c2oc(C(=O)N3CCN(c4ccc([N+](=O)[O-])cc4)CC3)cc12,?,-15%,?,1%
CCCCn1c(=O)[nH]c(=O)c2c1nc(-c1cc(Br)ccc1OC)n2C,?,-1%,-2%,·
O=C(Nc1cccc(C(F)(F)F)c1)c1ccc(-c2ccc(F)c(F)c2)c2ccoc12,?,·,?,-10%
CCCS(=O)(=O)NC(=O)C1(C)CCN(C(=O)c2snnc2C)C1 (stereo not drawn),-1%,·,-1%,2%
COc1cc(C(=O)c2ccc3c(c2)OCO3)cc(OC)c1OC,5.2µM*,·,2.6µM*,·
CCOC(=O)N1CCC(N(CCN(C)C)C(=S)Nc2ccccc2OCC)CC1,-2%,5%,-7%,-3%
O=C(COc1ccccc1Cl)NCCNC(=O)c1cnccn1,9%,-3%,6%,·
SMILES,TDP1 cell noCPT,TDP1 block,DT40 TDP1 CPT,ClpP mod
Cn1c2ccccc2c2c(C(=O)NCC3CCCO3)cn(C3CCCC3)c(=O)c21 (stereo not drawn),-24%,5%,-23%,-22%
COC(=O)C1=CN(Cc2ccc(OC)cc2)C=C(C(=O)OC)C1c1ccsc1,?,·,21µM*,·
Cc1cc(C)n(CCc2nc(-c3ccc(C(C)(C)C)cc3)cs2)n1,12µM*,-3%,23µM*,48%
COC(=O)[C@@]12CCCCN1[C@H](c1ccc(-c3ccc(OC)cc3)c(OC)c1)[C@@H]1C(=O)N(C)C(=O)[C@@H]12,?,1%,21µM*,-28%
O=C(CSCc1ccccc1Br)N/N=C/c1ccc(OCC(=O)N2CCCCC2)cc1,2.9µM*,3%,-7%,-26%
Cc1c(CCOC(=O)C23CC4CC(CC(C)(C4)C2)C3)sc[n+]1Cc1ccccc1,2.9µM*,3%,4.1µM*,-3%
COc1cccc(CN2CCCC(C(=O)c3ccc4c(c3)OCO4)C2)c1OC (stereo not drawn),?,3%,?,·
O=C1C=C(c2ccc3ncccc3c2)C[C@@H](c2ccc(Cl)cc2)C1,?,3%,23µM*,0%
COc1cccc(OCc2nnc(SCC(=O)NCc3ccco3)n2CCc2ccccc2)c1,23µM*,3%,16µM*,-1%
COc1ccc(OC(=O)c2cn(-c3cccc(OC)c3)c(=O)c3ccccc23)cc1,?,5%,?,-12%
Cc1ccc(C)c(CSc2nc3c([nH]c4ccccc43)c(=O)n2C)c1,3.3µM*,0%,6.5µM*,-1%
Cc1ccc(S(=O)(=O)c2nc(-c3ccccc3)oc2N2CCN(c3ccccc3)CC2)cc1,21µM*,0%,16µM*,?
COc1ccc(C(=O)Oc2cc3c4c(c2)C(C)=CC(C)(C)N4C(=O)C3=O)cc1OC,3.3µM*,6%,4.6µM*,3%
CC1(C(=O)NCc2ccccc2)CSCC(=O)N1Cc1cccc(C(F)(F)F)c1 (stereo not drawn),?,·,18µM*,-1%
CC(C)c1ccc(NC2CCCN(C(=O)C3=NN(C)C(=O)CC3)C2)cc1 (stereo not drawn),1%,3%,-6%,-1%
COc1cnc(-c2ccccn2)nc1Sc1ccccc1Cl,1µM*,10%,1.5µM*,-2%
COc1ccc2[nH]c(CN3CCN(CC(C)C)C(CCO)C3)c(C)c2c1 (stereo not drawn),23µM*,4%,-17%,1%
CC(=O)O[C@H]1C[C@@]2(C)[C@@H](C[C@@H](O)[C@H]3[C@@]4(C)CC[C@@H](O)[C@@H](C)[C@@H]4CC[C@@]32C)/C1=C(\CCC=C(C)C)C(=O)O,?,·,?,0%
Cc1cccc(C(=O)N(CC(=O)Nc2sc(C)c(C)c2C(N)=O)C2CCCC2)c1,?,1%,?,·
CCOC(=O)c1c(C)[nH]c(C(=O)OCC(=O)NCCc2ccc(OCC)c(OCC)c2)c1C,5.2µM*,·,6.5µM*,2%
CCCc1nc2sc3c(c2c(=O)[nH]1)CCCC3,?,4%,?,0%
COC(=O)CNC(=O)/C=C/c1ccc(OC)cc1,3%,0%,-8%,-2%
COC(=O)[C@@]12CCCCN1[C@H](c1ccc(-c3ccc4c(c3)OCO4)cc1)[C@H]1C(=O)N(C)C(=O)[C@H]12,23µM*,3%,13µM*,?
CCOc1cc(/C=N/O)cc(Br)c1OCC,-28%,1%,-2%,1%
